# Laboratory results published in PubChem BioAssay (NCATS).
# “And” between values parts separate entries of the source, which are not always exact repeats. Equal values may be shown once. Inconclusive results are not listed. A call without a number means that no potency is given here. The source made the active and inactive calls. Unless noted, calls come from the whole dose curve.
# What was measured:
# [1] = target: Estrogen receptor (Homo sapiens) (UniProt P03372); test: qHTS assay for small molecule antagonists of estrogen receptor alpha signaling (AID 588513; active = well fitted curve in the direction sought with a large enough effect in the signal ratio, with a control signal flat, not every such curve was filed as active; the % refers to the signal ratio)
# Estrogen receptor (Homo sapiens), sequence (P03372 whole entry, looked up): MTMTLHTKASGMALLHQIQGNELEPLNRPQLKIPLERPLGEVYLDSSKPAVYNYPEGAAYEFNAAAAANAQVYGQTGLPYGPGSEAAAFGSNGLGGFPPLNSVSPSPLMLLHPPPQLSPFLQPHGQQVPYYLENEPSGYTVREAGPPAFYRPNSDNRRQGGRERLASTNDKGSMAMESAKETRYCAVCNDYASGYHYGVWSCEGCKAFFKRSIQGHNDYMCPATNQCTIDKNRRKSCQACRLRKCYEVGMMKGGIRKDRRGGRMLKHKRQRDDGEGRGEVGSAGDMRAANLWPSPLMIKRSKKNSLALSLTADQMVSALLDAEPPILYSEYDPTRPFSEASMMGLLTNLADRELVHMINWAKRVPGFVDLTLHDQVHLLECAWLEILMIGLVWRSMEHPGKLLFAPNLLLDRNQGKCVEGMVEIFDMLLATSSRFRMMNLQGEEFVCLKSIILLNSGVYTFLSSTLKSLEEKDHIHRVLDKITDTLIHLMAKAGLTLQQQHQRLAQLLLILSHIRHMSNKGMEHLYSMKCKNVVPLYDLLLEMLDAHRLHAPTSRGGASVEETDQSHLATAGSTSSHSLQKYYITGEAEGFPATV
# How it was run: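 Antagonist mode: inhibition of 0.5 nM 17-beta-estradiol-driven beta-lactamase reporter in HEK 293 ER-alpha-UAS-bla cells, 18 h at 37C, CCF4 readout after 2 h at RT. Normalised to estradiol and DMSO; titration fitted to Hill.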
# [2] = target: Estrogen receptor (Homo sapiens) (UniProt P03372); test: qHTS assay for small molecule agonists of estrogen receptor alpha signaling (AID 588514); note: nearly all actives have a fitted effect of over 70% in size; note: potency is the fitted concentration of half-maximal effect
# How it was run: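 ER-alpha-UAS-bla GripTite HEK293 cells, 5000/well in 2% charcoal/dextran-stripped FBS medium, treated with compound titrations 18 h at 37 C. CCF4 beta-lactamase read by fluorescence after 2 h RT; normalised to 20 nM 17-beta-estradiol (100%) and DMSO (0%), Hill fit for EC50 and efficacy.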
# [3] = target: Glucocorticoid receptor (Homo sapiens) (UniProt P04150); test: qHTS assay for small molecule agonists of glucocorticoid receptor signaling (AID 588532; active = well fitted curve in the direction sought with a large enough effect in the signal ratio, with a control signal flat; the % refers to the signal ratio); settings: HeLa MMTV-bla, beta-lactamase ratio, agonist, 18 h; stronger effect = higher value; percent of dexamethasone control, DMSO zero
# Glucocorticoid receptor (Homo sapiens), sequence (P04150 whole entry, looked up): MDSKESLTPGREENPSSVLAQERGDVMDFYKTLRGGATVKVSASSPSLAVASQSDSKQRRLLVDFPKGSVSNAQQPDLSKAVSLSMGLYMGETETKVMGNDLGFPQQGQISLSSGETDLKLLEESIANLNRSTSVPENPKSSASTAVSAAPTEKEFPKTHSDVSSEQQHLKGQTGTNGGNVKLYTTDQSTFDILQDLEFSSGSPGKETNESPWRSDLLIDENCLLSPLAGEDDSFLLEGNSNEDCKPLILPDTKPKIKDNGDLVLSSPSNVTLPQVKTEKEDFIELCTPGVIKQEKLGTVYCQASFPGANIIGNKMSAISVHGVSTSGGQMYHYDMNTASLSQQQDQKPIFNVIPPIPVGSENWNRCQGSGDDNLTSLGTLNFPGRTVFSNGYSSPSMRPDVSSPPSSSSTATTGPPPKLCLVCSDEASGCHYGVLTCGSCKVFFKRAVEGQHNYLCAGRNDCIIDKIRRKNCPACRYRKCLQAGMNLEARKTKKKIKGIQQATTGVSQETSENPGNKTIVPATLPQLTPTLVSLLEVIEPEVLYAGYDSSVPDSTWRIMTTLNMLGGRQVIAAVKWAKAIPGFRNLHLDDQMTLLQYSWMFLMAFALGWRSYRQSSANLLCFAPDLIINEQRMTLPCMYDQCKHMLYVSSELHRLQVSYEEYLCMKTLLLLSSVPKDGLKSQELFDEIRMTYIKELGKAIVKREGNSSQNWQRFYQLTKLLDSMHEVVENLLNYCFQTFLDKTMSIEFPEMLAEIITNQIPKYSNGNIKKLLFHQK
# How it was run: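 MMTV-bla HeLa, beta-lactamase reporter; medium with 1% charcoal/dextran-stripped FBS; cpds up to 92 uM, 18 h, 37 C; CCF4 readout 460/530 nm; Hill fit → EC50, efficacy vs 0.1 uM dexamethasone = 100%.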
# [4] = target: Glucocorticoid receptor (Homo sapiens) (UniProt P04150); test: qHTS assay for small molecule antagonists of glucocorticoid receptor signaling (AID 588533; active = well fitted inhibition curve with a large enough effect in the signal ratio, with a control signal flat, not every such curve was filed as active; the % refers to the signal ratio;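 note: cells stimulated with 2 nM dexamethasone as agonist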)
# How it was run: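 Antagonist-mode qHTS: compound titrations added to GRE-bla HeLa cells, then dexamethasone 2 nM final; 18 h, 37 C. CCF4 FRET fluorescence normalized to dexamethasone and DMSO; IC50 from Hill fit.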
# [5] = qHTS assay for small molecule antagonists of peroxisome proliferator-activated receptor delta signaling (AID 588535); settings: HEK293T PPARd-UAS-bla, beta-lactamase FRET ratio, 18 h; 460 nm channel;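 note: cells co-treated with a PPAR-delta agonist as stimulator during compound exposure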
# How it was run: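 Reporter: UAS-bla under PPAR-delta response element, HEK293T host. Medium: 2% charcoal/dextran FBS. Dosing: titration, 18 hrs, 37 C. Detection: CCF4, 2 hrs RT, 405 ex/460 and 530 em.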
# [6] = target: Peroxisome proliferator-activated receptor gamma (Homo sapiens) (UniProt P37231); test: qHTS assay for small molecule agonists of peroxisome proliferator-activated receptor gamma signaling (AID 588536; active = well fitted curve in the direction sought with a large enough effect in the signal ratio, with a control signal flat, not every such curve was filed as active; the % refers to the signal ratio)
# Peroxisome proliferator-activated receptor gamma (Homo sapiens), sequence (P37231 whole entry, looked up): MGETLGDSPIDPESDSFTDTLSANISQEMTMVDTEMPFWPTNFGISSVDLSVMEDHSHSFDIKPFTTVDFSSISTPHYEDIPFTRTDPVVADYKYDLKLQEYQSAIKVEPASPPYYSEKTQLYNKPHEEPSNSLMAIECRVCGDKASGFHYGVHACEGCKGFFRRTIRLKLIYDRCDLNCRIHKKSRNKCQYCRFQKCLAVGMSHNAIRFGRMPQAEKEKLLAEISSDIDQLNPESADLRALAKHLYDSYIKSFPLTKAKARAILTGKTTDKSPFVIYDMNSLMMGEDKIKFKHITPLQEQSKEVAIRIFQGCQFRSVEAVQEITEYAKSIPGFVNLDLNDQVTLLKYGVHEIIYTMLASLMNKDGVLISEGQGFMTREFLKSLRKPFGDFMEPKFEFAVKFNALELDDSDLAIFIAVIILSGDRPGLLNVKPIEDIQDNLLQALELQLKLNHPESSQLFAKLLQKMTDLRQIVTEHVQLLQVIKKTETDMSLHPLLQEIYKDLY
# How it was run: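 PPAR-gamma-UAS-bla HEK293 cells in medium with 1% charcoal/dextran-treated FBS were exposed to compounds for 16 h at 37 C. Beta-lactamase activity was read with CCF4 substrate (405 nm excitation, 460/530 nm emission).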
# [7] = target: Peroxisome proliferator-activated receptor gamma (Homo sapiens) (UniProt P37231); test: qHTS assay for small molecule antagonists of peroxisome proliferator-activated receptor gamma signaling (AID 588537; active = well fitted inhibition curve with a large enough effect in the signal ratio, with a control signal flat, not every such curve was filed as active; the % refers to the signal ratio;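 note: reporter cells co-stimulated with 50 nM rosiglitazone agonist during compound treatment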)
# How it was run: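 We seeded GeneBLAzer HEK293 reporter cells at 3000 per well, allowed 6-6.5 h attachment at 37 C, then co-treated with test compound titrations and 50 nM rosiglitazone overnight (16 h). Inhibition was quantified from 460/530 nm emission ratios.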
# [8] = target: Vitamin D3 receptor (Homo sapiens) (UniProt P11473); test: qHTS assay for small molecule antagonists of vitamin D receptor signaling (AID 588541);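 note: receptor activated by calcitriol during compound treatment; series mostly up to about 77 µM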
# Vitamin D3 receptor (Homo sapiens), sequence (P11473 whole entry, looked up): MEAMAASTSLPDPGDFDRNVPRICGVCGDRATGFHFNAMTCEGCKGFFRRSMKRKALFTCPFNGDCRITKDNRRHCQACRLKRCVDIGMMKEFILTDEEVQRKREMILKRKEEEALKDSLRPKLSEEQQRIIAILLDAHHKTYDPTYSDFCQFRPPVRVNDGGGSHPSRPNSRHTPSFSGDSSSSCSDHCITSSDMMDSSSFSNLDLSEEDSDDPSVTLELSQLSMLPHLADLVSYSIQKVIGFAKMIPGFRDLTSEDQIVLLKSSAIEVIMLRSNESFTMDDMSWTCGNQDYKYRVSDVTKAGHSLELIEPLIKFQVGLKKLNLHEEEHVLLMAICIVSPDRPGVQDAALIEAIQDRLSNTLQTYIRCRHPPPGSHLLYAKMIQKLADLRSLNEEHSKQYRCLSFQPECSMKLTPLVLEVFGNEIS
# How it was run: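 VDR-UAS-bla HEK293T cells (2000/well, 2% charcoal-stripped FBS) were treated with titrated compounds plus 1-alpha,25-dihydroxyvitamin D3 (50 nM or 3 nM final) for 16 h at 37 C. CCF4 beta-lactamase fluorescence was read; Hill fits gave IC50.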
# [9] = target: Vitamin D3 receptor (Homo sapiens) (UniProt P11473); test: qHTS assay for small molecule agonists of vitamin D receptor signaling (AID 588543)
# How it was run: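 Agonist-mode beta-lactamase reporter: HEK293T VDR-UAS-bla cells in charcoal-stripped 2% FBS, compound series 16 h 37 C, CCF4 2 h RT. EC50 from Hill fit, scaled against DMSO and 50 nM calcitriol control.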
# [10] = qHTS assay for small molecule agonists of retinoid X receptor alpha signaling (AID 588544); settings: HEK293T RXRa-UAS-bla, beta-lactamase reporter, 18 h; 530 nm emission
# [11] = target: Retinoic acid receptor RXR-alpha (Homo sapiens) (UniProt P19793); test: as above
# Retinoic acid receptor RXR-alpha (Homo sapiens), sequence (P19793 whole entry, looked up): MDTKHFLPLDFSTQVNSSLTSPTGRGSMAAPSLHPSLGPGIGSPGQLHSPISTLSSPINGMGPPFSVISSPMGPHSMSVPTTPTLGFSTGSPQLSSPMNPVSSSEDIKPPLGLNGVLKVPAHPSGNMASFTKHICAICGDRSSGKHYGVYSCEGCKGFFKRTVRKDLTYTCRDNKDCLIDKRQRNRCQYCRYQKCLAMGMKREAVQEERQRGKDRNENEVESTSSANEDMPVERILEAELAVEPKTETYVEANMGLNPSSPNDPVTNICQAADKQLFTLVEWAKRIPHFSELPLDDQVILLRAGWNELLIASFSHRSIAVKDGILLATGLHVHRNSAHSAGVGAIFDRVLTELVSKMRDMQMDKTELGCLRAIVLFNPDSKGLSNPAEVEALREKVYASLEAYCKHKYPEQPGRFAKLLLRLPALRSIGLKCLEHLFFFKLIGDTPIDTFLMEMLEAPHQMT
# [12] = target: Thyroid hormone receptor beta (Homo sapiens) (UniProt P10828); test: qHTS assay for small molecule agonists of thyroid hormone receptor beta signaling (AID 588545)
# Thyroid hormone receptor beta (Homo sapiens), sequence (P10828 whole entry, looked up): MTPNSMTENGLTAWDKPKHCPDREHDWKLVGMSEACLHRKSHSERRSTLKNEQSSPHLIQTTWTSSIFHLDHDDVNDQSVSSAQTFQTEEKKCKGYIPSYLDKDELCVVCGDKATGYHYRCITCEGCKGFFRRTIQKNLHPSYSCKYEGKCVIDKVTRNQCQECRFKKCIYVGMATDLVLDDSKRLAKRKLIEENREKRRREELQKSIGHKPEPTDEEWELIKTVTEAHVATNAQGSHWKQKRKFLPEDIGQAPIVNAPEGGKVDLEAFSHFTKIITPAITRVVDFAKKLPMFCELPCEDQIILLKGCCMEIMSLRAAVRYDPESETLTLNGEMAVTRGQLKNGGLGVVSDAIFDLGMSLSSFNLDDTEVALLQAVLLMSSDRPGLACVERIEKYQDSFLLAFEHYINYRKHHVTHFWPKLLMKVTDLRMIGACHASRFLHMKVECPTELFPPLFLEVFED
# How it was run: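 Stimulation of a TR-driven beta-lactamase reporter was quantified in GripTite HEK 293 cells. Compound series ran for 18 hrs; curves were normalized to T3 and DMSO controls and fitted to yield EC50.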
# [13] = qHTS assay for small molecule antagonists of retinoid X receptor alpha signaling (AID 588546; active = well fitted inhibition curve with a large enough effect in the signal ratio, with a control signal flat, not every such curve was filed as active; the % refers to the signal ratio;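 note: cells stimulated with 9-cis-retinoic acid as agonist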); settings: HEK293T RXRa-UAS-bla, beta-lactamase ratio, antagonist mode; measured here: W530 green channel, cytotoxicity proxy
# How it was run: (§1)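 Beta-lactamase reporter inhibition, read as CCF4 fluorescence ratio (ex 405, em 460/530 nm) after 2 h at RT. HEK293T UAS-bla cells, 2500/well, were stimulated with 9-cis-RA at 500 or 100 nM final alongside test compound for 18 h at 37 C.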
# [14] = target: Retinoic acid receptor RXR-alpha (Homo sapiens) (UniProt P19793); test: as above; settings: HEK293T RXRa-UAS-bla, beta-lactamase ratio, antagonist mode
# How it was run: as §1
# [15] = qHTS for Inhibitors of ATXN expression: Validation of Cytotoxic Assay (AID 588349; active = well fitted curve in the direction sought with a large enough effect; an effect the other way counts as inactive or inconclusive)
# How it was run: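 HEK293 cells treated with titrated compound for 72 hr at 37 degrees C; viability read as intracellular ATP by CellTiter Glo luminescence.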
# [16] = qHTS for Inhibitors of ATXN expression: Validation (AID 588378; active = well fitted curve in the direction sought with a large enough effect; an effect the other way counts as inactive or inconclusive; note: series mostly up to about 57 µM; nearly all actives have a fitted effect of over 75% in size)
# How it was run: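 Luciferase luminescence (Bright-Glo) from an ATXN2-FFLuc HEK293 line after 24 h compound exposure at 37 °C, preceded by a CellTiter-Fluor fluorescence viability read. Serial dilutions of a reference ATXN2 inhibitor and a luciferase inhibitor served as controls.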
# [17] = target: DNA dC->dU-editing enzyme APOBEC-3G (Homo sapiens) (UniProt Q9HC16); test: qHTS for inhibitors of Vif-A3G interactions: Validation (AID 588379; active = well fitted curve in the direction sought with a large enough effect; an effect the other way counts as inactive or inconclusive)
# DNA dC->dU-editing enzyme APOBEC-3G (Homo sapiens), sequence (Q9HC16 whole entry, looked up): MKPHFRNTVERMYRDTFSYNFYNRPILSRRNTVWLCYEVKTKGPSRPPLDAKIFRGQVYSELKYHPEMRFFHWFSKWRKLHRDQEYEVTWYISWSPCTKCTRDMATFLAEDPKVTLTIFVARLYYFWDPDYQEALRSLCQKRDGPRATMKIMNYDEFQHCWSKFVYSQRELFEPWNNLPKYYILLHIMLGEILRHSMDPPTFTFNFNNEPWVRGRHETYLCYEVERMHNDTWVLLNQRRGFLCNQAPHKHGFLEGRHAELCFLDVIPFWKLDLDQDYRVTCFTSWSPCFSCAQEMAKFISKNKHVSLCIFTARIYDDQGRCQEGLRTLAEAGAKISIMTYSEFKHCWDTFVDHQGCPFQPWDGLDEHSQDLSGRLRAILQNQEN
# How it was run: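 HeLa cells stably expressing Vif and A3G-eYFP, 700 cells/well, incubated overnight at 37 deg C, then exposed to compound overnight at 37 deg C. Inhibition of Vif-mediated degradation read as increased yellow fluorescence (Ex 488/Em 500-530) by laser-scanning cytometry.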
# [18] = target: Bile acid receptor (Homo sapiens) (UniProt Q96RI1); test: qHTS assay for small molecule antagonists of farnesoid X receptor signaling (AID 588526)
# Bile acid receptor (Homo sapiens), sequence (Q96RI1 whole entry, looked up): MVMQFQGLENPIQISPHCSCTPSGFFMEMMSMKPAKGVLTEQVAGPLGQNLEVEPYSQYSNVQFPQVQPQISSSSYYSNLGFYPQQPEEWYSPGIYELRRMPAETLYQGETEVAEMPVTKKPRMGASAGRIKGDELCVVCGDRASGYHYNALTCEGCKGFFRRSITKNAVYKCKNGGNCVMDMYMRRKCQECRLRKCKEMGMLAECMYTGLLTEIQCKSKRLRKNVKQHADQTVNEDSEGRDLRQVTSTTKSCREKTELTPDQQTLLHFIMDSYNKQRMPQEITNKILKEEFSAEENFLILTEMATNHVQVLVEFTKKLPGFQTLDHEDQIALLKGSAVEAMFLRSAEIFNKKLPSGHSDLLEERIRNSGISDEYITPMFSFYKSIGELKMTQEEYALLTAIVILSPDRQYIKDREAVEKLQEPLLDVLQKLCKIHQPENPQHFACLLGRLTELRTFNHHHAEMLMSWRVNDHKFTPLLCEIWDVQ
# How it was run: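 Concentration-response titrations were fitted to the Hill equation for half-maximal inhibition and maximal response, with data normalised to 50 uM chenodeoxycholic acid and DMSO control wells. Cells: FXR-UAS-bla HEK293T, dialyzed FBS.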
structure (smiles),measurement,setting,value
CCCCCCCCCCCCCCCCO,Potency,[1],inactive
same,Potency,[2],inactive
same,activation,[3],-8.72% (inactive)
same,outcome,[4],inactive
same,max response,[5],-7.5%
same,outcome,[6],inactive
same,Potency,[7],inactive
same,Potency,[8],inactive
same,outcome,[9],inactive
same,max response,[10],2.95%
same,outcome,[11],inactive
same,outcome,[12],inactive
same,max response,[13],-10.1%
same,max response,[14],-12.7% (inactive)
CN=C(N)NCCC[C@H](N)C(=O)O,outcome,[15],inactive
same,outcome,[16],inactive
same,outcome,[17],inactive
Oc1ccc(Cl)cc1Cc1cc(Cl)ccc1O,Potency,[2],inactive
same,activation,[3],-2.26% (inactive) and 2.38% (inactive)
same,Potency,[8],inactive
same,outcome,[9],inactive
same,max response,[10],-27.5% and -0.357%
same,outcome,[11],inactive
same,outcome,[12],inactive
COc1cc([C@H]2Oc3cc([C@H]4Oc5cc(O)cc(O)c5C(=O)[C@@H]4O)ccc3O[C@@H]2CO)ccc1O,Potency,[1],inactive
same,outcome,[18],inactive
same,activation,[3],-3.21% (inactive)
same,Potency,[8],inactive
same,outcome,[9],inactive
CC1(C)OC[C@@H]2O[C@@]3(C(=O)O)OC(C)(C)O[C@H]3[C@@H]2O1,outcome,[6],inactive
same,Potency,[7],inactive
same,Potency,[8],inactive
same,outcome,[9],inactive
same,max response,[10],0.747%
same,outcome,[11],inactive
same,outcome,[12],inactive
same,max response,[13],-2.62%
same,max response,[14],1.08% (inactive)
COc1ccccc1N1CCN(CCCCNC(=O)c2ccc(-c3ccc(C(C)=O)cc3)cc2)CC1,outcome,[17],inactive
CC1(COc2ccc(CC3SC(=O)NC3=O)cc2)CCCCC1 (stereo unspecified),outcome,[12],inactive
same,max response,[13],20.2%
same,max response,[14],-22.1% (inactive)
CN(C)CCC[C@@]1(c2ccc(F)cc2)OCc2cc(C#N)ccc21,outcome,[17],inactive
CN1CCC[C@@H]1CCO[C@](C)(c1ccccc1)c1ccc(Cl)cc1,outcome,[17],inactive
NC(=O)c1ccccc1O,Potency,[1],inactive
same,Potency,[2],inactive
same,activation,[3],9.52% (inactive)
same,outcome,[4],inactive
same,max response,[5],7.67%
same,outcome,[6],inactive
same,Potency,[8],inactive
same,outcome,[9],inactive
same,max response,[10],-2.87%
same,outcome,[11],inactive
same,outcome,[12],inactive
same,max response,[13],-19%
same,max response,[14],18.9% (inactive)
CC(C)(C)NC[C@H](O)COc1nsnc1N1CCOCC1,outcome,[15],inactive
same,outcome,[16],inactive
same,outcome,[17],inactive
Cc1ncc(CO)c(C=O)c1O,outcome,[17],inactive
CCOC(=O)[C@H](CCc1ccccc1)N[C@@H](C)C(=O)N1[C@H](C(=O)O)C[C@H]2CCCC[C@@H]21,outcome,[15],inactive
same,outcome,[16],inactive
C#C[C@]1(O)CC[C@H]2[C@@H]3CCC4=Cc5oncc5C[C@]4(C)[C@H]3CC[C@@]21C,Potency,[2],3.16 µM (active)
same,activation,[3],-5.91% (inactive)
same,outcome,[6],inactive
same,outcome,[9],inactive
same,max response,[10],27%
same,outcome,[11],inactive
same,max response,[13],10.7%
same,max response,[14],-13.1% (inactive)
